Source: ChEMBL document CHEMBL4513216, “Probing the Open Global Health Chemical Diversity Library for Multistage-Active Starting Points for Next-Generation Antimalarials” (ACS Infect Dis, 2020)
The whole screen tested about 69,000 compounds, of which about 8,600 (12%) showed an effect of 50% or more. This is one part of a sample in which strong results are shown more often than they occur.

system: Plasmodium berghei; test: Screen against P. berghei liver stage (PbLuc), transformed with Luciferase, at 10uM; assay type: functional, HepG2; conditions: tested at 10 uM

| Structure (SMILES) | INHIBITION [%] |
| --- | --- |
| COc1ccccc1C1SCC(=O)Nc2c1c(=O)[nH]n2C1CCCCC1 (configuration not stated) | -2.39 |
| CC(=O)Nc1cccc(CNC(=O)N(C)Cc2ccccc2)c1 | -25 |
| O=C(CCO)N[C@H]1CN(CC2CCC2)C[C@@H]1c1ccccc1 | -13.1 |
| CC(C)(O)CN1CCN(C(=O)COCc2ccccc2Cl)CC1 | 23.1 |
| CS(=O)(=O)N1CCCC1c1cccc(Nc2nccs2)n1 (configuration not stated) | -17.7 |
| CC(=O)N1CCC(c2nnc3ccc(C(=O)NCC(C)C)cn23)C1 (configuration not stated) | 51.2 |
| Cc1ccc(OCCSC2=NCCN2)cc1 | 32.5 |
| COCC1(CNC(=O)Nc2cc(F)ccc2OC)CCCC1 | 51.4 |
| O=C1NCCN1C1CCN(CCOc2cccc3ccccc23)CC1 | 69.1 |
| Cc1cc(C)n(CC(C)Nc2nc(-c3ccncc3)nc3c2CNC3)n1 (configuration not stated) | 49.2 |
| Cc1cc(C(=O)N2C[C@@H]3CCCO[C@@H]3[C@H](N3CCOCC3)C2)c(C)[nH]1 | 4.02 |
| CCn1ncc2c1C(COC)N(C(=O)c1cscn1)CC2 (configuration not stated) | 38.5 |
| O=C(c1ccn(-c2ccccc2)n1)N1CCCC(n2cccn2)C1 (configuration not stated) | 2.97 |
| CN1C[C@H]2CNC[C@@]2(C(=O)N2CCN(c3ncccc3C#N)CC2)C1 | 48.1 |
| Cc1cc(C(=O)N2CCS(=O)(=O)CC2)c(C)o1 | -9.21 |
| COc1ccc(CN2CCC3(CC2)CCN(CC(=O)N(C)C)C3=O)cc1 | -8.51 |
| CCCn1c(C)c(CC(=O)NC(C)CO)c2c1CC(C)(C)CC2=O (configuration not stated) | 18.6 |
| CN1CCCc2cc(NC(=O)N3CCOC(C(N)=O)C3)ccc21 (configuration not stated) | 68.5 |
| Cc1nnc(NC(=O)NC2CCCc3c2cnn3CCO)s1 (configuration not stated) | 38 |
| CNc1cncc(C2CCCN2C(=O)CCn2ccnc2C(C)C)n1 (configuration not stated) | 21.685 |
| Cc1cc(O)ccc1-c1cc(-c2cnn(C)c2C2CC2)c(C#N)c(N)n1 | 87.9 |
| Cc1cc(C)c(CNC(=O)N2CCN(c3cnccn3)CC2)c(=O)[nH]1 | 51.2 |

| Structure (SMILES) | INHIBITION [%] |
| --- | --- |
| COCCN1CCCC(C)(c2cc(O)[nH]n2)C1 (configuration not stated) | -3.02 |
| CC(C)NC(=O)C1CN(C(=O)c2ccccc2)CC12CCOCC2 (configuration not stated) | 29.9 |
| CC(C)C(=O)N1CCCC1c1nc(N(C)C)ncc1-c1ccc(Cl)cc1 (configuration not stated) | 26.7 |
| COCc1noc(-c2ccc(N(C)Cc3c(C)n[nH]c3C)nc2)n1 | 56.9 |
| CC(C)(C)c1oc(C(N)=O)cc1CN1CCOC(C(F)(F)F)C1 (configuration not stated) | 22.5 |
| COCCN1CCC(NCc2cccc(C)c2)C1 (configuration not stated) | 15.6 |
| CC(CNC(=O)NCCCc1cc(N)n(-c2ccccc2)n1)N(C)C (configuration not stated) | 30.3 |
| O=c1cc(N2CCCCC2)cnn1CCCn1cccn1 | -54 |
| Cn1cccc1C(=O)N1CCC2(CC1)CN(c1cncnc1)C(=O)CO2 | 11.4 |
| CC(=O)NCCNc1nc(-c2ccccn2)nc2c1c(C)nn2C | 39.1 |
| Cc1nn(C)c(C)c1S(=O)(=O)NCC1(C(N)=O)CCOCC1 | 74.5 |
| COc1ccc(CC(=O)N2CCCC2Cn2cc(C)cn2)c(OC)c1 (configuration not stated) | 43.2 |
| O=c1ccc(-c2cccs2)nn1CN1CCOCC1 | -1.33 |
| Cc1cc(C)c2nc(CN3CCCC(c4cc[nH]n4)C3)cc(O)c2c1 (configuration not stated) | 78.5 |
| CCS(=O)(=O)CCNC(=O)NC(C)c1ccc(C)s1 (configuration not stated) | 17 |
| Nc1nnc(CCCn2nnc(-c3ccccc3F)n2)s1 | 44.7 |
| Cn1nnc2c1C(COCC1CC1)CN(C(=O)[C@H]1CCCO1)C2 (some centres not stated) | 68.9 |
| Cc1nn(C)c2nc(NC3CCNCC3)sc12 | 10.7 |
| CSCC(=O)N(C)Cc1ccc(N(C)C)cc1 | 47.4 |
| CCc1[nH]ncc1C(=O)N1CCCN(Cc2nccn2C(C)C)CC1 | -33.8 |
| CC(C)c1cc(NCC2(N(C)C)CCCC2)ncn1 | 49.9 |
| CN1[C@H](CO)C[C@H](CNCc2ccc(Cl)c(F)c2)[C@@H]1c1ccccc1F | 53.5 |

| Structure (SMILES) | INHIBITION [%] |
| --- | --- |
| COCCN1CCC2(CC1)CN(C(C)=O)c1ccc(C)cc12 | -33 |
| Cc1cc(C)c(CNC(=O)C2COc3ccccc3C2)c(=O)[nH]1 (configuration not stated) | 32.9 |
| Cn1c(=O)c2cc(C(=O)NCCOc3ccccc3)ccc2n(C)c1=O | 33.7 |
| Cc1ccc(CN2C[C@@H](N(C)C)[C@H]3OCCC[C@H]32)o1 | -37.9 |
| CCN(CC)c1nc(C)cc(C(=O)Nc2cccc(C(N)=O)c2)n1 | 25.3 |
| COCC(=O)NCCn1nc(-c2cc(C)oc2C)ccc1=O | -0.275 |
| NC(=O)N1CCC2(CCN(C(=O)c3cccnc3)CC2)C1 | 86.5 |
| CCN(CC)C(=O)[C@@H]1C[C@@H](n2cc(-c3ccccn3)nn2)CN1 | 85.4 |
| CCn1ncc2c1CCCC2NCc1ccc(OC)c(C)c1 (configuration not stated) | 38 |
| CC(C)c1nnc2n1CCN(CCS(=O)(=O)c1ccccc1)C2 | 4.71 |
| CCc1nnsc1C(=O)N(C)Cc1nnc2n1CCC2 | 22.9 |
| CCc1nc(C2CCCN2C(=O)c2nccnc2N)no1 (configuration not stated) | -3.18 |
| OCCN1CCC(Cc2nccs2)CC1 | 13.955 |
| COc1cc2cc(C(=O)NCCC(=O)O)n(C)c2c(OC)c1OC | 11 |
| CC(C)NC(=O)[C@@]12CCO[C@@H]1CCN(Cc1ccco1)C2 | 60.3 |
| CN(C)c1ccc(CNC(=O)NCCc2cccs2)cn1 | -11.9 |
| Cc1cnn(CC(=O)NCC2CCN(c3cc(Cl)ccc3C)C2)c1 (configuration not stated) | -47.28 |
| Cc1cc(NCCS(C)(=O)=O)nc2ccccc12 | 8.05 |
| CN1CCN(C(=O)[C@H]2C[C@H]3[C@H](CCN3Cc3cccs3)O2)CC1 | -7.24 |
| CC(=O)NCCC(=O)NC(C)c1sc(-c2ccccc2F)nc1C (configuration not stated) | 29.3 |
| CCN1CCOCC12CCN(C(=O)C1CCC1)CC2 | -22.1 |
| Cc1cnn(CCNCc2ccccc2OCc2ccccn2)c1 | -15.5 |

| Structure (SMILES) | INHIBITION [%] |
| --- | --- |
| CC(=O)NC(C(=O)N1CCn2cncc2C1)C(C)C (configuration not stated) | 29.8 |
| CCn1cc(CN2CCc3nc(-c4ccccn4)nc(O)c3C2)cn1 | 1.5 |
| CC(C)n1ccnc1CN1C(=O)OC[C@@H]1c1ccccc1 | 42.6 |
| Cn1cnnc1C1CCCN(C(=O)NCc2cc[nH]n2)C1 (configuration not stated) | 50.4 |
| CCc1nnc(CN2CCOC(Cn3cccn3)C2)o1 (configuration not stated) | -5.25 |
| CCn1cc(CN2CCCN(C(=O)c3cccn3C)CC2)cn1 | 13.6 |
| COc1c(CNC2CCc3cc(Cl)ccc32)c(C)nn1C (configuration not stated) | 59 |
| CCSCCC(=O)Nc1ncn(Cc2cccnc2)n1 | -11.1 |
| Cc1ccc(-c2csc(N)c2C#N)c(C)c1 | 40.9 |
| CCc1n[nH]c(C2CN(C(=O)c3ccc(Cl)cn3)CCO2)n1 (configuration not stated) | 25.4 |
| CC(C)N1CCOCC2(CN(Cc3nccs3)CCO2)C1 (configuration not stated) | 10.3 |
| CCc1nc2c(N3CCCC(c4nccn4CCOC)C3)ncnc2o1 (configuration not stated) | 29.1 |
| Nc1cc(N2CCCC(COc3ccc(F)cc3)C2)ncn1 (configuration not stated) | 23.7 |
| COc1nccc(N2CC[C@@H](N3CCCCCC3)[C@H](O)C2)c1C#N | 42.1 |
| COCC1(CNc2cc(C(C)C)nc(N)n2)CC1 | 41.2 |
| CNc1nc(C2CCCCN2C(=O)C(C)(C)OC)nc2c1CN(C)CC2 (configuration not stated) | 38.2 |
| O=C(C1CC1)N1CCC2(CCN2Cc2ccc(F)cc2)C1 (configuration not stated) | 9.97 |
| Cc1cnn(CC2CCCN2C(=O)CCc2c(C)noc2Cl)c1 (configuration not stated) | 0 |
| COC(=O)c1ccc(N2CCN(C(=O)c3cc(C)no3)C(C)C2)cc1 (configuration not stated) | -11.4 |
| COc1cccc(OCC2CCCN(Cc3ncc[nH]3)C2)c1 (configuration not stated) | 22.6 |
| N#Cc1ccccc1N1CCCN(CC(=O)Nc2ccccc2Cl)CC1 | 63.7 |
| CC(=O)N(C)CC(=O)NCC1CCN(c2cc(Cl)ccc2C)C1 (configuration not stated) | -23.7 |

| Structure (SMILES) | INHIBITION [%] |
| --- | --- |
| CCOCC1CN(S(=O)(=O)N(C)C)Cc2cnn(C)c21 (configuration not stated) | 33.5 |
| CO[C@H]1CN(C(=O)c2cccc(C)n2)CC[C@@]12CCCO2 | 21.7 |
| O=C(c1ccc(F)cc1Cl)N1CCC(Nc2cccnn2)CC1 | 41.4 |
| Cn1ccc2c(C(=O)NCCCS(C)(=O)=O)cccc21 | 9.16 |
| NC(=O)CN1CCCC1c1cncc(Oc2ccc(Cl)cc2)n1 (configuration not stated) | 13.5 |
| O=C(Cn1cccn1)NCC1CCN(Cc2cc3ccccc3[nH]2)C1 (configuration not stated) | 9.79 |
| CC1CCN(C(=O)[C@@H]2C[C@@H]3CCN(CC4CCOCC4)C[C@@H]3O2)CC1 | -24.9 |
| O=C(NC1CCN(c2ccc(-c3ccccc3F)nn2)C1)C1CCC1 (configuration not stated) | 60.8 |
| Cc1nc(NC2CC2)c2c(n1)c(C)nn2C | 29.3 |
| COCCn1cc(NC(=O)NCC(c2cccc(F)c2)N(C)C)cn1 (configuration not stated) | 49.7 |
| COc1cccc(CCC2CCCN(C(=O)c3n[nH]c4c3CCC4)C2)c1 (configuration not stated) | 81.8 |
| CC(C)[C@@H]1CN(C(=O)NCc2ccco2)C[C@H]1NS(=O)(=O)N(C)C | 62.8 |
| Cc1ccc(CN2CCn3c(CNS(C)(=O)=O)nnc3C2)s1 | 50.9 |
| O=C(c1cc[nH]n1)N1CCc2cc(Br)sc2C1 | 24.2 |
| Cc1ccc(-c2cc(C(=O)N(C)Cc3noc4c3CCCC4)[nH]n2)o1 | 34.5 |
| Cc1nc(NC(=O)C2CCCN(C(N)=O)C2)sc1-c1ccccc1 (configuration not stated) | 34.1 |
| CCOc1ccc(Cl)cc1NC(=O)N1CCC(n2cncn2)CC1 | 47 |
| O=C(O)c1cc2c(nc1O)CC(c1cccc(Cl)c1)CC2=O (configuration not stated) | -23.7 |
| O=C(NCC1CCC(c2ccnc3ncnn23)CC1)c1ccccn1 (configuration not stated) | -24.4 |
